Assay results as given in PubChem BioAssay AID624255 (Broad Institute, 2012).
Screen size: about 77,000 compounds; about 4,600 (6%) were called active. Not shown: some 1% with an inconclusive outcome. The list comes from a sample in which actives are over-represented; it also holds similar structures and randomly drawn compounds. A number with no mark means an inactive call.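 The calls were made as follows: active = mean inhibition above about 93%, with at least 55% of replicates each passing it (limit read from the data, passing the limit was not always enough); inconclusive = only one of those two conditions holds; inactive = neither condition holds.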

Assay: growth inhibition of T. cruzi in host fibroblasts – cell-based, beta-gal Tulahuen parasites, NIH3T3 host, luminescence, primary screen (AID 624255)
Conditions: T. cruzi beta-gal in NIH3T3, GalScreen luminescence, 90 h; at 8.34 µM; hits give high values
`N#Cc1cccc(-c2ccc3c(c2)[C@H]2[C@H](CCN2Cc2ccc4c(c2)OCO4)[C@@H](CO)N3)c1` gave an inhibition of 27.1%. `COc1ccc(CN(C)C[C@@H]2Oc3ccc(NS(=O)(=O)c4ccc(F)cc4)cc3C(=O)N([C@@H](C)CO)C[C@@H]2C)cc1` showed an inhibition of 11.1%. Work on `COc1cccc(NC(=O)Nc2ccc3c(c2)C(=O)N(C)[C@@H]2CC[C@@H](CC(=O)NCCc4ccccc4)O[C@H]2CO3)c1` yielded an inhibition of 52.2%. With `CN1c2ccc(-c3ccccc3F)cc2[C@H]2[C@H](CCN2C(=O)Cc2ccccn2)[C@H]1CO` the inhibition was 81%. `CC(C)NC(=O)Nc1ccc2c(c1)C(=O)N([C@@H](C)CO)C[C@H](C)[C@H](CN(C)C(=O)Nc1ccc(F)cc1)OCCCC[C@@H](C)O2` showed an inhibition of 10.6%. `CO[C@H]1CN(C)C(=O)c2cc(NS(C)(=O)=O)ccc2OC[C@@H](C)N(C)C[C@@H]1C` gave an inhibition of 13.7%. In the case of `C/C=C/c1ccc([C@@H]2[C@@H](CO)N(C(=O)CC)[C@H]2CN(C)C(=O)C2CC2)cc1`, the inhibition was 15%. For `COc1cccc(NC(=O)N(C)C[C@H]2OCc3ccccc3-c3ccccc3C(=O)N([C@H](C)CO)C[C@@H]2C)c1`, the inhibition was -8.4%. `O=C(C[C@H]1CC[C@H]2[C@@H](COC[C@H](O)CN2CCC(F)(F)F)O1)N1CCC(Cc2ccccc2)CC1` showed an inhibition of 65.1%. Work on `O=C(NCC1CC1)[C@H]1[C@H](CO)[C@H]2Cn3c(ccc(/C=C/c4ccccc4)c3=O)[C@@H]1N2C(=O)C1CCC1` yielded an inhibition of -126%. `O=C(C[C@H]1C[C@H]2c3cc(NC(=O)c4ccc5c(c4)OCO5)ccc3O[C@H]2[C@@H](CO)O1)NCc1cccc(F)c1` gave an inhibition of 38.1%. With `CCCN(C)C[C@@H]1Oc2cc(C#CCc3ccccc3)ccc2S(=O)(=O)N([C@H](C)CO)C[C@@H]1C` the inhibition was 80.1%. With `C[C@@H]1CN([C@@H](C)CO)C(=O)c2cc(NC(=O)C3CCCCC3)ccc2O[C@@H](C)CCCCO[C@H]1CN(C)Cc1ccncc1` the inhibition was 106% (active). For `COc1ccc(S(=O)(=O)N(C)C[C@H]2Oc3c(NC(=O)Nc4cccc5ccccc45)cccc3C(=O)N([C@@H](C)CO)C[C@H]2C)cc1`, the inhibition was 128% (active). Compound `CO[C@H]1CN(C)C(=O)c2cc(NC(=O)C3CCC3)ccc2OC[C@H](C)N(C)C[C@H]1C` has an inhibition of 17%. In the case of `COc1ccc(NC(=O)N(C)C[C@H]2OCCCC[C@@H](C)Oc3ccc(NC(=O)Nc4ccc5c(c4)OCO5)cc3C(=O)N([C@H](C)CO)C[C@@H]2C)cc1`, the inhibition was 9.34%. `CC=Cc1ccc2n(c1=O)C[C@H]1[C@H](CO)[C@@H](C(=O)NC3CCCC3)N(Cc3ccncc3)[C@@H]21` (mixture of isomers) gave an inhibition of -33.3%. `CCC(=O)N(C)C[C@H]1Oc2cc(C#CCC(C)C)ccc2S(=O)(=O)N([C@H](C)CO)C[C@H]1C` gave an inhibition of 41.2%. With `Cc1noc(C)c1S(=O)(=O)N(C)C[C@H]1Oc2ccc(N(C)C)cc2CC(=O)N([C@H](C)CO)C[C@@H]1C` the inhibition was 97.3% (active). Compound `Cc1ccc(S(=O)(=O)N2C[C@H](O)COC[C@@H]3O[C@@H](CC(=O)NCC4CCCCC4)CC[C@H]32)cc1` has an inhibition of 5.15%. Compound `C[C@H](CO)N1C[C@H](C)[C@@H](CN(C)C(=O)CCC(F)(F)F)OCCCC[C@H](C)Oc2ccc(NC(=O)C3CCCCC3)cc2C1=O` has an inhibition of 39.7%. `Cc1noc(C)c1NC(=O)N(C)C[C@H]1OCCCC[C@H](C)Oc2ccc(NC(=O)Nc3ccc4c(c3)OCO4)cc2C(=O)N([C@H](C)CO)C[C@@H]1C` gave an inhibition of 17.1%. Compound `COc1cccc(CNC(=O)c2cc3c(c(-c4cccc(-c5ccc(C#N)cc5)c4)n2)[C@@H](CCO)N([S@](=O)C(C)(C)C)C3)c1` has an inhibition of 84.2%. With `Cc1cccc(S(=O)(=O)N2C[C@@H](O)COC[C@H]3O[C@H](CC(=O)Nc4ccc(-c5ccccc5)cc4)CC[C@@H]32)c1` the inhibition was 94.5%. `C[C@@H](O)C#Cc1ccc([C@H]2[C@H]3CN(C(=O)c4ccc5c(c4)OCO5)CCCCN3[C@H]2CO)cc1` gave an inhibition of 26%. Compound `CC=Cc1ccc2n(c1=O)C[C@@H]1[C@@H](CO)[C@H](C(=O)N(C)C)[C@H]2N1CCc1ccccc1` (mixture of isomers) has an inhibition of 37%. Compound `COc1ccc(NC(=O)N(C)C[C@@H]2Oc3c(NC(=O)NC4CCCCC4)cccc3C(=O)N([C@H](C)CO)C[C@H]2C)cc1` has an inhibition of 2.44%. Work on `CC(C)NC(=O)N1C[C@H]2[C@@H](c3ccccc31)[C@H](CO)N2C(=O)c1ccccc1F` yielded an inhibition of -21.6%. Compound `Cc1ccc(-c2cnc3c(c2)C(=O)N([C@H](C)CO)C[C@@H](C)[C@H](CN(C)Cc2ccccc2C(=O)O)O3)cc1` has an inhibition of -6.32%. `Cc1noc(C)c1NC(=O)Nc1ccc2c(c1)C(=O)N([C@H](C)CO)C[C@@H](C)[C@H](CN(C)S(=O)(=O)c1ccc(Cl)cc1)OCCCC[C@H](C)O2` showed an inhibition of 53.3%. `C[C@@H]1CN([C@@H](C)CO)S(=O)(=O)c2ccc(-c3cncnc3)cc2O[C@@H]1CN(C)C(=O)C1CC1` showed an inhibition of 21.1%. With `C[C@H](O)C#Cc1ccc2c(c1)O[C@H](CN(C)Cc1cncnc1)[C@H](C)CN([C@@H](C)CO)S2(=O)=O` the inhibition was 36.8%. `C[C@@H]1CN([C@@H](C)CO)C(=O)c2cc(C#CC3CC3)cnc2O[C@@H]1CN(C)C(=O)Cc1ccccn1` showed an inhibition of 51.4%. `CCCNC(=O)[C@H]1[C@H](CO)[C@H]2Cn3c(ccc(-c4cccc(F)c4)c3=O)[C@@H]1N2C(=O)CC` gave an inhibition of 1.74%. For `CCCC#Cc1ccc2c(c1)O[C@@H](CN(C)C(=O)c1ccccc1F)[C@H](C)CN([C@H](C)CO)S2(=O)=O`, the inhibition was 97.6% (active). With `O=C(C[C@@H]1C[C@H]2c3cc(NC(=O)Nc4ccccc4)ccc3O[C@H]2[C@@H](CO)O1)NCc1cccnc1` the inhibition was -4.79%. Work on `C[C@H](CO)N1C[C@H](C)[C@@H](CN(C)C(=O)c2ccncc2)Oc2ncc(-c3ccncc3)cc2C1=O` yielded an inhibition of 4.66%. In the case of `C[C@H]1CCCCO[C@H](CN(C)S(=O)(=O)c2ccc(Cl)cc2)[C@@H](C)CN([C@@H](C)CO)C(=O)c2cc(NC(=O)Nc3ccc4c(c3)OCO4)ccc2O1`, the inhibition was 105% (active). In the case of `CCCNC(=O)N(C)C[C@@H]1Oc2ncc(C#Cc3ccccc3F)cc2C(=O)N([C@@H](C)CO)C[C@H]1C`, the inhibition was 116% (active). For `CO[C@@H]1CN(C)C(=O)c2cc(NC(=O)c3ccccc3)ccc2OC[C@H](C)N(C(=O)CN(C)C)C[C@H]1C`, the inhibition was -60.5%. Compound `CN1c2ccc(-c3ccc(C#N)cc3)cc2[C@@H]2[C@@H](CCN2S(=O)(=O)c2cccc(F)c2)[C@@H]1CO` has an inhibition of 72.5%. `O=C(c1cccc(F)c1)N1CCCCN2[C@H](CO)[C@H](c3ccc(C#CC4(O)CCCC4)cc3)[C@H]2C1` showed an inhibition of 88.1%. Compound `CC(C)(O)C#Cc1ccc([C@H]2[C@H]3CN(C(=O)c4ccncc4)CCCCN3[C@H]2CO)cc1` has an inhibition of 22%. With `C[C@@H]1CN([C@@H](C)CO)C(=O)c2cc(C#CC3CCCCC3)cnc2O[C@H]1CN(C)S(=O)(=O)c1ccccc1` the inhibition was 104% (active). For `Cc1cccc(S(=O)(=O)N2CCCCN3[C@@H](CO)[C@H](c4ccc(-c5cccnc5)cc4)[C@@H]3C2)c1`, the inhibition was 12.6%. With `N#C[C@H]1N[C@H](CO)[C@@H]1c1ccc(C#Cc2ccccc2F)cc1` the inhibition was 24.3%. For `C[C@@H]1CN([C@@H](C)CO)S(=O)(=O)c2ccc(-c3ccncc3)cc2O[C@@H]1CN(C)C(=O)Nc1ccc(F)cc1`, the inhibition was 100% (active). For `C[C@H]1CN([C@@H](C)CO)S(=O)(=O)c2ccc(C3=CCCCC3)cc2O[C@@H]1CN(C)Cc1ccccc1`, the inhibition was 117% (active). For `COc1ccc(NC(=O)N[C@@H]2CC[C@H](CC(=O)NC3CCC3)O[C@H]2CO)cc1`, the inhibition was 16%. With `COc1cccc(S(=O)(=O)N2CCCCN3[C@H](C2)[C@H](c2ccc(C#CC(C)C)cc2)[C@@H]3CO)c1` the inhibition was 118% (active). Work on `Cc1ccccc1S(=O)(=O)N1[C@H](C#N)[C@H](c2ccccc2)[C@H]1CO` yielded an inhibition of -43.9%. With `C[C@@H]1CN([C@@H](C)CO)C(=O)CCCn2nncc2CO[C@@H]1CN(C)Cc1ccccc1` the inhibition was -1.5%. For `O=C(Nc1cc(F)ccc1F)N1CCCCN2[C@H](CO)[C@@H](c3ccc(-c4cncnc4)cc3)[C@H]2C1`, the inhibition was 106% (active). Compound `CCC(=O)Nc1ccc2c(c1)C(=O)N(C)[C@@H]1CC[C@@H](CC(=O)Nc3cccc(OC)c3)O[C@@H]1CO2` has an inhibition of -12.2%. With `C/C=C/c1ccc([C@@H]2[C@@H](CO)N(C(C)=O)[C@H]2CN(C)C(=O)CN(C)C)cc1` the inhibition was -6.45%. For `C[C@@H]1CCCCO[C@H](CN(C)C(=O)NC2CCCCC2)[C@H](C)CN([C@@H](C)CO)C(=O)c2cc(NC(=O)Nc3ccc(F)cc3)ccc2O1`, the inhibition was 93.1%. `COc1ccccc1C#Cc1ccc([C@@H]2[C@@H](CO)N3CCCCN(S(C)(=O)=O)C[C@@H]23)cc1` showed an inhibition of 77.3%. `CCCN1[C@H](C(=O)NCC)[C@@H](CO)[C@@H]2Cn3c(ccc(C4=CCCC4)c3=O)[C@@H]21` showed an inhibition of 32%. In the case of `CN(C)C(=O)C[C@@H]1CC[C@H](NC(=O)NC2CCCC2)[C@H](CO)O1`, the inhibition was -49.3%. With `C[C@@H]1CN([C@@H](C)CO)S(=O)(=O)c2ccc(/C=C/c3ccccc3)cc2O[C@H]1CN(C)Cc1ccccc1` the inhibition was 107% (active). `C[C@H](CO)N1C[C@H](C)[C@H](CN(C)Cc2ccccc2)OCCCC[C@H](C)Oc2ccc(NC(=O)c3ccccc3)cc2C1=O` showed an inhibition of 71.5%. Work on `COc1ccccc1-c1ccc([C@@H]2[C@@H](CO)N3CCCCN(S(=O)(=O)c4cn(C)cn4)C[C@H]23)cc1` yielded an inhibition of 42.2%.
